This passage reports Potency, max response and activity change, positive = activation results from PubChem BioAssay (Tox21).

“And” between values parts separate entries of the source, which are not always exact repeats. Identical values can stand only once. Records with an inconclusive call do not appear. Where a structure was tested more than once in an assay, its records may differ in their call. The source made the active and inactive calls. Unless noted, calls come from the whole dose curve; as a rule, active = well fitted curve in the direction sought with a large enough effect in the repeat runs; inconclusive = weak or mixed curves; inactive = no such curve, though single readings can be large; an effect the other way counts as inactive or inconclusive.

In assay [1] the target is Thyrotropin receptor (Homo sapiens) (UniProt P16473). The assay is described as follows: qHTS assay to identify small molecule agonists of the thyroid stimulating hormone receptor (TSHR) signaling pathway (AID 1224843; calls by dose curve; note: nearly all actives have a fitted effect of over 45% in size). A digest of the protocol:
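A cell-based cAMP HTRF format was run in TSHR-transfected HEK293 cells, 800 per well. Treatment: 30 min, room temperature. Detection: 1 h with labelled cAMP and anti-cAMP cryptate. Concentration-response over 15 points, three replicates.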
A general note: Quantitative high-throughput screening tests each substance at several concentrations.

A short description of assay [2]: qHTS assay to identify small molecule agonists of the hypoxia (HIF-1) signaling pathway - cell viability counter screen (AID 1224844; calls by dose curve; note: nearly all actives have a fitted effect of over 50% in size; note: potency is the fitted concentration of half-maximal effect). In short, it runs like this:
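CellTiter-Glo luminescence read-out, 30 min RT, taken in the same wells as the beta-lactamase HRE reporter assay; HRE-bla ME-180 cells, 0.5% dialyzed FBS, 17 hr compound treatment at 37C, 5% CO2.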

A short description of assay [3]: qHTS assay to identify small molecule agonists of H2AX - cell viability counter screen (AID 1224847; calls by dose curve; note: nearly all actives have a fitted effect of over 30% in size; note: potency is the fitted concentration of half-maximal effect). A digest of the protocol: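 Read-out: CellTiter-Glo luminescence, 30 min RT. Cells: wild-type CHO-K1, 1000/well, 10% FBS, plated overnight at 37C. Treatment: 15 concentrations, 3 hr, 37C, 0.76% DMSO.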
Assay [4] is described as follows: qHTS RealTime-Glo MT Cell Viability Assay in HepG2 cells - 24 hour (AID 1224867). Note: nearly all actives have a fitted effect of over 50% in size. Note: potency is the fitted concentration of half-maximal effect. In short, it runs like this:
(§1)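 Cell number in HepG2 cultures estimated from NanoLuc luminescence generated by metabolic reduction of a prosubstrate by living cells. The homogeneous, nonlytic format allowed repeated reads at 0, 8, 16, 24, 32 and 40 h of compound exposure.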

A short description of assay [5]: qHTS RealTime-Glo MT Cell Viability Assay in HEK293 cells - 32 hour (AID 1224868). Note: nearly all actives have a fitted effect of over 50% in size. Note: potency is the fitted concentration of half-maximal effect. In short, it runs like this:
(§2)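 Homogeneous bioluminescent viability format in HEK293 cells (600 cells/well). Following 5 h at 37 C/5% CO2, 23 nL compound was pintooled; the signal was measured repeatedly during 40 h incubation.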

Assay [6] can be described thus: A CellTox Green Cytotoxicity Assay to monitor cytotoxicity in HEK293 cells - 0 hour (AID 1224869). Note: nearly all actives have a fitted effect of over 50% in size. In short, it runs like this: (§3)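 Read-out: fluorescence of a cell-impermeant cyanine dye staining DNA of dead cells, proportional to cytotoxicity. HEK293, 600 cells/well with reagent, compound (23 nL DMSO) added after 5 h; reads at 0, 8, 16, 24, 32, 40 h.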
Assay [7] is described as follows: qHTS RealTime-Glo MT Cell Viability Assay in HepG2 cells - 40 hour (AID 1224870). Note: nearly all actives have a fitted effect of over 50% in size. Note: potency is the fitted concentration of half-maximal effect. A digest of the protocol:
(§4)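 Real-time viability: cells seeded at 600 per well together with NanoLuc and cell-permeant prosubstrate, compounds added after 5 h incubation. Luminescence tracked at 0, 8, 16, 24, 32 and 40 h of exposure.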

Assay [8] in a line: A CellTox Green Cytotoxicity Assay to monitor cytotoxicity in HEK293 cells - 40 hour (AID 1224871). Note: nearly all actives have a fitted effect of over 45% in size. Note: potency is the fitted concentration of half-maximal effect. In short, it runs like this: as §3
The nature of assay [9]: qHTS RealTime-Glo MT Cell Viability Assay in HEK293 cells - 16 hour (AID 1224872). Note: nearly all actives have a fitted effect of over 50% in size. Note: potency is the fitted concentration of half-maximal effect. A digest of the protocol: as §2
The nature of assay [10]: qHTS RealTime-Glo MT Cell Viability Assay in HepG2 cells - 8 hour (AID 1224873). Note: nearly all actives have a fitted effect of over 55% in size. Note: potency is the fitted concentration of half-maximal effect. In short, it runs like this:
as §4

The nature of assay [11]: qHTS RealTime-Glo MT Cell Viability Assay in HEK293 cells - 40 hour (AID 1224874). Note: nearly all actives have a fitted effect of over 50% in size. Note: potency is the fitted concentration of half-maximal effect. As to conditions: RealTime-Glo luminescence; max response: stronger effect = lower value. A digest of the protocol:
(§5)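 Luminescence readout at each listed time point; HEK293, 600 cells/well, RealTime-Glo MT reagent added with cells; compounds pinned (23 nL in DMSO) after 5 h at 37 C; continuous culture at 37 C.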

Assay [12] is described as follows: A CellTox Green Cytotoxicity Assay to monitor cytotoxicity in HEK293 cells - 24 hour (AID 1224875). Note: nearly all actives have a fitted effect of over 45% in size. Note: potency is the fitted concentration of half-maximal effect. A digest of the protocol:
as §3

A short description of assay [13]: A CellTox Green Cytotoxicity Assay to monitor cytotoxicity in HepG2 cells - 16 hour (AID 1224876). Note: nearly all actives have a fitted effect of over 45% in size. Note: potency is the fitted concentration of half-maximal effect. In short, it runs like this: (§6)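 HepG2, 600 cells/well premixed w/ CellTox Green; 5 h settle, 37 C/5% CO2; pintool cpd add (DMSO); 37 C, 40 h; fluorescence read at 0, 8, 16, 24, 32, 40 h.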
Assay [14] is described as follows: qHTS RealTime-Glo MT Cell Viability Assay in HepG2 cells - 32 hour (AID 1224877). Note: nearly all actives have a fitted effect of over 55% in size. Note: potency is the fitted concentration of half-maximal effect. A digest of the protocol: as §1
Assay [15] is described as follows: A CellTox Green Cytotoxicity Assay to monitor cytotoxicity in HepG2 cells - 24 hour (AID 1224878). Note: nearly all actives have a fitted effect of over 45% in size. Note: potency is the fitted concentration of half-maximal effect. A digest of the protocol:
as §6

The nature of assay [16]: A CellTox Green Cytotoxicity Assay to monitor cytotoxicity in HepG2 cells - 40 hour (AID 1224879). Note: nearly all actives have a fitted effect of over 40% in size. Note: potency is the fitted concentration of half-maximal effect. A digest of the protocol:
as §6

A short description of assay [17]: qHTS RealTime-Glo MT Cell Viability Assay in HEK293 cells - 0 hour (AID 1224880). In short, it runs like this: as §5
A short description of assay [18]: qHTS assay to identify small molecule agonists of H2AX (AID 1224845; active = well fitted activation curve with a large enough effect in the signal ratio in the repeat runs, not every such curve was filed as active; the % refers to the signal ratio; note: potency is the fitted concentration of half-maximal effect). In short, it runs like this: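 Phospho-H2AX Ser139 measured by HTRF (ex 320 nm; em 665 and 620 nm) after 24 hr antibody incubation. Compounds, 15 concentrations, 0.76% DMSO, were applied to CHO-K1 cells for 3hr at 37C before lysis.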
Assay [19] in a line: qHTS assay to identify small molecule agonists of the estrogen related receptor (ERR) signaling pathway from Tox21 library (AID 1224849; calls by dose curve; note: nearly all actives have a fitted effect of over 15% in size). The following applies: ERR reporter cell line, ONE-Glo luciferase, 18 h; at 42.5 µM (top of the series). A digest of the protocol:
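Luminescence readout (ONE-Glo, 30 min RT) after 18 h compound exposure at 37 C of NTP-supplied ERR reporter cells; cells were plated 6 h before compound addition by pin tool.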
% is set by controls: 0 for no effect and ±100 for the full control effect.

Chain of Thyrotropin receptor (Homo sapiens) (P16473 whole entry, looked up): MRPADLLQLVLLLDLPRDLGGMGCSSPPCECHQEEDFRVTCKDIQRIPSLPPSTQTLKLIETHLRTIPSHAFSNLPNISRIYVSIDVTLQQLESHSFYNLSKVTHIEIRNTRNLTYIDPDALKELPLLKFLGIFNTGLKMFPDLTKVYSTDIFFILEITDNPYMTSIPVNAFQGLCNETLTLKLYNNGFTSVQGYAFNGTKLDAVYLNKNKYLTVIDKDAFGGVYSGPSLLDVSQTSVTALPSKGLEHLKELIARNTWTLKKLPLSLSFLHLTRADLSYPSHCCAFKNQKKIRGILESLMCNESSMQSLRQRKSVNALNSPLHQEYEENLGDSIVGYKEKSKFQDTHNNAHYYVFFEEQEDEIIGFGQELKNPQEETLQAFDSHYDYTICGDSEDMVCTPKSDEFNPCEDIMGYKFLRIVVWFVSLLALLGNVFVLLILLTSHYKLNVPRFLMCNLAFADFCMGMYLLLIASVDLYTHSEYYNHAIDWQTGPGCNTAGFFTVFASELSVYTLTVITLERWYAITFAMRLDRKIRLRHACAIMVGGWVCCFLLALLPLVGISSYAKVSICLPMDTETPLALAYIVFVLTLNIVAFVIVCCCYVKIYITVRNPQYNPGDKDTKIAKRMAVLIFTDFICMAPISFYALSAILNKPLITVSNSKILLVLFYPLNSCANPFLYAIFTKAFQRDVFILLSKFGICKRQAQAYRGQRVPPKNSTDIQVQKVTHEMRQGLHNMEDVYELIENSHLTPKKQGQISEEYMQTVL

In the case of `CN1[C@@H]2CC(OC(=O)[C@H](CO)c3ccccc3)C[C@H]1[C@@H]1O[C@@H]12` (stereo partly specified), the Potency entry in assay [1], in assay [2], in assay [3], in [4], in [5] and in assay [6] was “inactive” each time. The Potency result in [7], in [8], in assay [9], in [10], in [12] and in [13] was “inactive” throughout. Besides, the Potency entry in assay [14], in assay [15], in assay [16] and in assay [17] was “inactive” each time. In addition, the max response in [11] was 0.652% (inactive) [middle of 4 runs].
On to `CCCCOC(=O)c1ccc(O)cc1`, for which the Potency entry in assay [1], in assay [2], in assay [18], in [3], in assay [4] and in [6] was “inactive” throughout. In addition, the Potency result in assay [7], in assay [10], in [12], in [13], in assay [15] and in assay [16] was “inactive” throughout. In addition, the Potency result in assay [17] is “inactive”. In addition, the Potency is 24.8 µM (active) in assay [5]; 24.8 µM (active) and inactive in assay [9]; 24.8 µM (active) and 21.9 µM (active) in [11].
Consider `CC/C(=C(\c1ccccc1)c1ccc(OCCN(C)C)cc1)c1ccccc1`, for which the Potency entry in assay [1] and in assay [6] was “inactive” each time. Moreover, the Potency in [2] is 24.8 µM (active) [middle of 4 runs]; in assay [18] it was 50.5 µM (active); in [3] it was 80.7 µM (active) [middle of 5 runs]; in [4] it was 38.9 µM (active) [middle of 4 runs]; in assay [5], 22.1 µM (active) [middle of 5 runs]; in assay [7] it was 24.5 µM (active) [middle of 4 runs]. In addition, the Potency in assay [8] is 24.7 µM (active) [middle of 5 runs]; in [9] it was 34.6 µM (active) [middle of 5 runs]; in assay [10] it was 54.9 µM (active) and 19.7 µM (active) and 43.6 µM (active); in assay [11], 22.1 µM (active) [middle of 5 runs]; in assay [12] it was 35 µM (active) [middle of 5 runs]; in assay [13], 54.9 µM (active) [middle of 4 runs]. The Potency was 30.9 µM (active) [middle of 4 runs] in assay [14], 48.9 µM (active) [middle of 5 runs] in assay [15] and 43.6 µM (active) [middle of 5 runs] in [16].
`O=C(Nc1ncc([N+](=O)[O-])s1)c1cccs1`: the Potency result in assay [1], in assay [2], in assay [18], in assay [4], in assay [5] and in assay [6] was “inactive” throughout. The Potency result in [7], in [8], in assay [9], in assay [10], in assay [12] and in assay [13] was “inactive” throughout. The Potency entry in assay [14], in assay [15], in assay [16] and in [17] was “inactive” throughout. For the same compound, in [3], the Potency was 24.7 µM (active). Besides, the activity change, positive = activation in assay [19] is 14.6% (active). Also, in assay [11], the max response is -20.9% (inactive).
On to `Cc1cn([C@H]2C=C[C@@H](CO)O2)c(=O)[nH]c1=O`, for which the Potency result in assay [1], in assay [2], in assay [3], in assay [4], in assay [5] and in assay [6] was “inactive” throughout. The Potency result in assay [7], in assay [8], in assay [9], in assay [10], in [12] and in [13] was “inactive” in each case. For the same compound, the Potency result in assay [15], in assay [16] and in [17] was “inactive” in each case. Further, in assay [11], the max response is 3.84% (inactive) and 0.681% (inactive).
Consider `O=C1NC(=O)C(c2ccccc2)(c2ccccc2)N1`, for which the Potency result in assay [1], in [2], in assay [18], in assay [3], in assay [4] and in assay [5] was “inactive” throughout. The Potency result in assay [6], in [7], in assay [9], in assay [10] and in assay [17] was “inactive” each time. Besides, the Potency result in [8] was “inactive and 16.9 µM (active)”; in [13], “inactive and 23.9 µM (active)”; in assay [15], “inactive and 23.9 µM (active)”; in [16] it was “inactive and 23.9 µM (active)”. Also, the max response in [11] was -30.3% (inactive) and -21% (inactive).
